# High-throughput results deposited in PubChem by several laboratories.
# An excerpt weighted towards active compounds, which were near 1.7% of everything screened.
# RecA splice inh = Mtb RecA intein splicing inhibition; cell-free RecA intein splicing, fluorescence; inhibition, % (no concentration beside the values); actives 0.75% (n = 290,000); AID 2221; in the data active means inhibition above about 30%;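 further: 0% = vehicle wells and 100% = reference inhibitor control wells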
# VHR inh abs = DUSP3 (human) phosphatase inhibition. inhibition, % at 13.3 µM. P51452. actives 0.52% (n = 290,000). recombinant VHR phosphatase, pNPP absorbance. AID 1654; in the data active means inhibition above about 50%
# PriA SSB inh = inhibitors of Klebsiella pneumoniae PriA binding to SSB C-terminal tail | AlphaScreen SSBct-PriA binding, biotinylated peptide | inhibition, % at 33 µM | actives 0.6% (n = 430,000); in the data active means inhibition mostly above about 37%, no sharp cut-off; inactive means mostly below about 20%;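 further: plate controls were negative control peptide for no effect and reference peptide for full effect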
# 3CLpro inhibitor = SARS-CoV 3CLpro protease inhibition; recombinant SARS-CoV 3CLpro, quenched FRET peptide cleavage; AID 1706; actives 0.14% (n = 290,000); inhibition, % at 6 µM; P0C6X7; in the data active means inhibition above about 12%
# CCHF vOTU inh-1 = blocks the CCHF virus ovarian tumor domain protease. actives 0.55% (n = 370,000). inhibition, % at 11.5 µM. AID 651958. CCHFV vOTU protease, Pep-AMC fluorescence; further: 0% = vehicle wells with enzyme and 100% = no enzyme wells
# CCHF vOTU inh-2 = confirmation of CCHF virus vOTU protease inhibitors; inhibition, % at 11.5 µM; actives 17% (n = 1,900); AID 686976; Recombinant CCHFV vOTU, Pep-AMC fluorescence; shares compounds with CCHF vOTU inh-1
# Active calls of the source: *; i = inactive; · = no result shown. Unless noted, no stated cut-off is given here; in the data, active means inhibition above about 30%; inactive means the rest.
SMILES,RecA splice inh,VHR inh abs,PriA SSB inh,3CLpro inhibitor,CCHF vOTU inh-1,CCHF vOTU inh-2
Cc1ccc2c(C(=O)CN3CCCCC3CCO)c(C)[nH]c2c1 (stereo not drawn),-1,4,-29,1,11,·
CCC(=O)NC(c1cccs1)c1cc([N+](=O)[O-])c2cccnc2c1O (stereo not drawn),2,-2,75,-2,38*,33*
O=C(NC[C@@](O)(c1ccco1)C1CC1)C1CCC1,·,·,-2,·,·,·
Cc1ccc(Nc2nn3c(=O)c4ccc(Cl)cc4nc3s2)cc1C,·,·,-7,·,·,·
O=c1[nH]c(CN2CCc3ccccc3C2)nc2ccccc12,-3,7,-4,4,44*,12
CCCCC[C@@H](C)N1C[C@H](COCc2ccccc2)Oc2cc(N3CC[C@@H](O)C3)ccc2S1(=O)=O,·,·,·,·,41*,6
CCOC(=O)C1(C)CCCCCN1C(=O)c1ccc(OC)c(C(F)(F)F)c1 (stereo not drawn),·,·,·,·,35*,-9
O=C(Nc1ccc2c(c1)CCCN2C(=O)C1CC1)c1ccccc1C(F)(F)F,·,·,-1,·,·,·
O=C1C2CCCN2C(c2cccs2)N1c1ccc(Cl)cc1 (stereo not drawn),-1,-6,3,-6,31*,-11
COc1ccc(C(O)c2nc(-c3ccoc3)cs2)cc1 (stereo not drawn),·,·,·,·,30*,-20
CCc1nnc(NS(=O)(=O)c2ccc(Nc3ccc([N+](=O)[O-])c4nonc34)cc2)s1,30,22,18,6,31*,6
O=C1C(SCCO)=C(SCCO)C(=O)c2ccccc21,·,·,101*,·,114*,107*
C[C@@H]1CN([C@@H](C)CO)C(=O)CCCn2nncc2CO[C@H]1CN(C)C(=O)Nc1ccccc1C(F)(F)F,·,·,·,·,30*,-20
O=C(NCCc1c[nH]c2ccccc12)C1CCCN(c2nc3c(-c4ccccc4)csc3c(=O)[nH]2)C1 (stereo not drawn),·,·,4,·,·,·
CCCN1CCCc2cc(CCNC(=O)c3ccc(F)cc3)ccc21,·,·,23,·,·,·
O=C(CSc1nnnn1C1CC1)N1CCN(c2ccccc2F)CC1,·,·,-1,·,33*,-2
Fc1ccccc1CNCCC(Cc1ccccc1)c1ccc2c(c1)OCO2 (stereo not drawn),4,7,1,1,5,·
Cc1no[n+]([O-])c1COc1cccc(/C=N/Nc2nncn2N)c1,3,-7,i,0,109*,-14
CCN(CC)CCN(C(=O)CCS(=O)(=O)c1ccccc1)c1nc2cc3c(cc2s1)OCO3,-1,-2,-2,-2,-10,·
CC(=O)N1CCOc2ccc(S(=O)(=O)Nc3cccc(C)c3)cc21,0,21,-13,-4,31*,7
CCOC(=O)C1CCCN(C(=O)c2cccc(S(=O)(=O)N(Cc3ccccc3)c3ccccc3OC)c2)C1 (stereo not drawn),11,·,-4,·,36*,-12
CC(C)C[C@@H](COCc1cccc(C(F)(F)F)c1)N1CCN(C(=O)c2ccc(C(F)(F)F)cc2)CCC1=O,·,·,·,·,39*,16
Cc1ccc(C)c(N2CCN(C(=O)c3ccc4nc(-c5ccco5)c(-c5ccco5)nc4c3)CC2)c1,7,-8,15,3,44*,-17
O=C(c1ccc(C(F)(F)F)cc1)N1CCC(=O)N([C@H](COCc2ccc(Cl)cc2)Cc2ccccc2)CC1,·,·,·,·,32*,7
CCCCCCCCN1C(=O)[C@H](CC(=O)NCc2ccc(OC)c(OC)c2)C[C@@]2(C(=O)OC)CC(C)(C)CC=C12,·,·,·,·,37*,3
SMILES,RecA splice inh,VHR inh abs,PriA SSB inh,3CLpro inhibitor,CCHF vOTU inh-1,CCHF vOTU inh-2
COc1ccccc1N(C)S(=O)(=O)c1ccc(C(=O)Nc2cccc(S(=O)(=O)N3CCOCC3)c2)cc1,·,·,0,·,35*,-13
O=C(c1ccco1)N1CCc2ccc(NS(=O)(=O)c3ccc(F)c(Cl)c3)cc2C1,·,·,10,·,·,·
CC(=O)N(c1ccccc1)c1nc(C)cc(C)c1C#N,1,0,-4,-2,-1,·
C=CCn1c(O)c(C(CC)=Nc2ccc(N(C)C)cc2)c(=O)[nH]c1=O,-2,1,0,2,38*,-21
COc1cccc(NC(=O)N2CCC(Cn3cccn3)CC2)c1OC,·,·,10,·,·,·
O=C(Cc1ccccc1)c1c[nH]c(C(=O)NCc2ccncc2)c1,-4,28,-12,-3,-6,·
CCCCOc1ccc(C(=O)Nc2c(C)nc3ccc(C)cn3c2=O)cc1,·,·,1,·,·,·
CCN(CC)CCN(C(=O)c1ccc(OC)c(OC)c1)c1nc2ccc(F)cc2s1,·,·,2,·,·,·
CC(NC1=CC(=O)c2cccnc2C1=O)C(O)c1ccccc1 (stereo not drawn),·,·,21,·,101*,94*
Cc1cc(C(=O)Nc2cccc(S(=O)(=O)N3CCOCC3)c2)c2ccccc2n1,·,·,4,·,35*,-4
CN(C(=O)c1ccc(NC(=O)Cc2cccc(NC(=O)C3CCN(C(=O)C4CCCCC4)CC3)c2)cc1)C1CC1,·,·,-11,·,34*,-21
CC1CCc2c(sc3nc(CCC(=O)NCCc4ccc(S(N)(=O)=O)cc4)[nH]c(=O)c23)C1 (stereo not drawn),·,·,-9,·,·,·
Cc1cc(C)c(S(=O)(=O)Nc2nnc(CC(C)C)s2)c(C)c1,2,6,-3,6,30*,-17
CC1(C(=O)NS(=O)(=O)c2cccc(C#N)c2)CCN1C(=O)C1CCCCC1 (stereo not drawn),·,·,·,·,1,·
COc1cccc(/C=C2\SC(=S)N(CCCC(=O)N3CCCCC3CCO)C2=O)c1 (stereo not drawn),0,6,8,0,14,·
CC(C)C[C@H](NC(=O)c1[nH]cnc1C(=O)Nc1ccccc1)C(=O)OC(C)(C)C,-2,15,-13,·,30*,16
COc1ccc(CN([C@H](CO)CC(C)C)S(=O)(=O)N(Cc2ccccc2)[C@H](CO)CC(C)C)cc1,·,·,4,·,34*,2
C[n+]1c(-c2ccccc2)c2cc(N)ccc2c2ccc(N)cc21,2,29,69,-7,105*,77*
Cc1ccc(S(=O)(=O)N2[C@@H](c3ccc(Cl)c(Cl)c3)C(C(=O)O)=C[C@H]2CC2CCCC2)cc1,·,·,1,·,34*,18
Cc1ccc(C(=O)N/C(=C/c2cn(-c3ccccc3)nc2-c2ccccc2)C(=O)O)cc1,8,12,3,4,39*,1
C[n+]1cccc2c(Br)ccc([O-])c21,1,27,1,13*,103*,42*
CC(CN1CCOCC1)OC(=O)c1ccccc1Br (stereo not drawn),0,-1,-12,3,32*,-28
O=C(CSc1nccc2ccccc12)N1CCN(c2ccccn2)CC1,7,25,-13,2,65*,-10
CCOC(=O)C1(C)C=C(Nc2ccc(O)cc2)C(=O)N1c1ccc(O)cc1 (stereo not drawn),-5,4,9,3,91*,-15
O=C(Nc1nccs1)OCC(F)(F)F,·,·,-12,·,·,·
Cc1ccc(CS/C(Nc2cccc(Cl)c2C)=C(\C#N)S(=O)(=O)c2ccccc2)cc1,·,·,-4,·,·,·
O=C(c1nc[nH]c1C(=O)N1CCc2ccccc2C1)N1CCc2ccccc2C1,·,·,-3,·,43*,-3
O=C(NCCn1nc(C(F)(F)F)c2c1CCCC2)C1(c2ccccc2)CCOCC1,·,·,-7,·,·,·
